The results in this text go back to ChEMBL document CHEMBL3433997, “St. Jude Leishmania screening dataset” (2016).

The target in this assay is Glucose transporter (Leishmania mexicana) (UniProt O61059). Nature of the assay: ST_JUDE_LEISH: Cytotoxicity at 2uM final concentration against transgenic Leishmania Mexicana promastigotes LmGT2 that are glucose transport deficient and complemented with the L. Mexicana glucose transporter 2. Activity is measured by DNA content using SYBR green in vitro. It is filed as functional.
For the compound `Cc1cccc2nc(-c3ccc(-c4ccc(NC(=O)NCc5ccc(F)cc5)cc4)cc3)[nH]c12`, the inhibition amounted to 0.63%.
The result for `Cc1cccc2nc(-c3ccc(-c4ccc(CN5CCN(c6ccncc6)CC5)cc4)s3)[nH]c12` reads 1.09%; that for `N#Cc1ccc(-c2ccc(C(=O)NCCCCN3CC=C(c4ccc5c(c4OCC4CC4)CCCC5)CC3)cc2)cc1`, -0.24%.
For the compound `COc1cc2c(=O)c(Cc3ccc(Cl)cc3)c(C)[nH]c2cc1F`, the inhibition came out at 0.73%.
Next, `CN(c1ncc(-c2cccc(CNCc3ccccc3O)c2)cn1)C1CCCCC1`: 0.12%; `CC1(C)NC(N)=NC(=N)N1OCCCOc1ccc(N)cc1`: -1.26%; `O=[N+]([O-])c1c(O)nc2c(c1O)CCC2`: 4.11%.
Turning to `CS(=O)(=O)N(c1ccc(F)cc1)c1cc(C(=O)N[C@@H](Cc2ccccc2)[C@H](O)CNCc2cccc(C(F)(F)F)c2)cc(N2CCCC2=O)c1`, the inhibition is -1.53%.
On to `CCCCCCc1ncc(-c2cc3cc(O)c(-c4ccccc4)cc3oc2=O)s1`, for which the inhibition is -5.92%.
On to `Cc1cccc2nc(-c3cccc(-c4ccc(NC(=O)CCc5c[nH]cn5)cc4)c3)[nH]c12`, for which the inhibition turned out to be 8.27%.
Take `COc1ccc2ncc(F)c(NC(=O)C3CCC(NCc4cc5c(F)cccc5[nH]4)CC3)c2n1` (stereo not given): the inhibition was determined as 77.4%.
On to `O=C(NCCCc1ccccc1)c1ccc(O)c(-c2cc(Cl)cc(Cl)c2)c1`, for which the inhibition stood at 3.61%.
Consider `Cc1nc(C)c(-c2ccc(Cl)cc2Cl)c(O)c1Br`, for which the inhibition was found to be 3.83%.
The result for `O=C(/C=C/c1ccc(Cl)c(Cl)c1)NCCCCCN1CCC(NC(=O)NC2CCCCC2)CC1` reads 1.22%; that for `C=CCc1cc(OC)ccc1OCCCOc1c(C)nc(N)nc1N`, 65.3%; that for `Cc1cc(F)ccc1Oc1nc(Nc2ccc(N3CCOCC3)c(F)c2)nc2c1S(=O)(=O)CCC2`, 2.35%.
For the compound `CS(=O)(=O)NCCCNCc1cccc(-c2ccc(-c3nc4cc(C(F)(F)F)ccc4[nH]3)cc2)c1`, the inhibition was 0.95%.
The result for `CCC(O)c1ccc(Br)cc1NC(=O)c1cccc(Cl)c1` (stereo not given) reads -0.55%.
Turning to `CCN(CC)CCn1c(=N)n(CC(O)c2ccc(Cl)c(Cl)c2)c2ccccc21` (stereo not given), the inhibition was found to be 12.9%.
The result for `CC(=O)Nc1ccc(CN(Cc2ccc(C)cc2)Cc2cccc(Oc3ccccc3)c2)cc1` reads 2.62%.
Consider `Cc1noc(C)c1-c1ccc2c(Nc3cccc4c3-c3ccccc3C4=O)c(C(=O)NCc3ccccc3I)cnc2c1`, for which the inhibition was 6.11%.
For `COc1ccc2nccc([C@@H](O)CN3CCC(NC(=O)Cn4nc(-c5ccc(C(F)(F)F)cc5)ccc4=O)CC3)c2c1`, the inhibition is 1.3%.
For `CCCN1CCN(CC(O)CNC(=O)Nc2ccc(Br)cc2)CC1` (stereo not given), the inhibition is 3.09%.
Regarding `Cc1[nH]c(C)c(-c2ccc(OCc3cc(C(F)(F)F)cc(C(F)(F)F)c3)nc2)c(=O)c1Br`, the inhibition amounted to 2.99%.
The result for `COc1ccccc1C(=O)Nc1ccc(Nc2nc(C)cc(N3CCOCC3)n2)cc1` reads 5.97%.
In the case of `Cc1cc(=O)c(-c2ccc(Oc3ccc(C(F)(F)F)cc3)cc2)c(C)n1O`, the inhibition was -1.9%.
For `O=C(/C=C/c1ccc(Cl)c(Cl)c1)NCCCCCN1CCC(CCNC(=O)c2snnc2-c2ccccc2)CC1`, the inhibition was -0.16%.
As to `CCN(CC)CCN(Cc1ccc(-c2ccc(C(F)(F)F)cc2)cc1)C(=O)Cn1c(CCc2cccc(F)c2F)cc(=O)c2c1CCCC2`, the inhibition turned out to be 9.85%.
`O=C(NCCc1ccccc1)N(Cc1ccccc1-c1ccc(CNCCc2ccccc2)cc1)C1CCN(Cc2ccccc2)CC1`: the inhibition stood at 3.55%.
On to `Cc1cc(N/N=C/c2ccccc2[N+](=O)[O-])c2cc(F)ccc2n1`, for which the inhibition was 0.94%.
`O=C(CCCCCNC(=O)c1ccc(O)c(-c2ccc(Cl)c(Cl)c2)c1)NCCN1CCOCC1`: the inhibition turned out to be 2.65%.
With `COc1cccc(OC)c1OCCCON1C(=N)N=C(N)NC1(C)C`, the inhibition was 2.31%.
In the case of `CSC1=NC(=Nc2c(C)cccc2C)C2(CCCCC2)N1c1ccccc1Cl`, the inhibition was -2.07%.
`CCCCCCc1cc2cc(-c3nc(-c4ccc(OC)cc4)cs3)c(=O)oc2cc1O`: the inhibition is -8.01%.
On to `CN(C)C(S)=NN=Cc1cccc(O)c1O`, for which the inhibition came to 4.78%.
Consider `COc1cc2c(cc1C(F)(F)F)N(C(=O)Nc1cccc(-c3ccc(CN(C)C)cc3)c1)CC2`, for which the inhibition stood at 44%.
With `CCN(CC)CCCC(C)N=c1cc(C=Cc2ccc([N+](=O)[O-])cc2)[nH]c2ccc(OC)cc12` (stereo not given), the inhibition was 2.98%.
Turning to `COc1ccc2nccc([C@@H](O)CN3CCC(NCCNc4ccccn4)CC3)c2c1`, the inhibition stood at 6.24%.
Turning to `Cc1nc(C)c(-c2ccc(-c3ccc(F)cc3)cc2)c(O)c1Br`, the inhibition was -1.77%.
The result for `CS(=O)(=O)c1ccc(CNCc2cccc(-c3cccc(-c4nc5cc(F)ccc5[nH]4)c3)c2)cc1` reads -2.93%.

As a reminder, the inhibition is the change of the read-out against control, counted positive when it falls.
